High-throughput results as filed in PubChem.
Shn3 inh set2 = reduction of Shn3 3'UTR firefly luciferase signal, primary screen, Schnurri-3 inhibitor project, cell-based, Clone20 osteoblasts, set 2; Clone20 osteoblast Shn3 3'UTR firefly luciferase, 24 h; inhibition, % at 12.5 µM; 360,000 tested, 0.52% active; AID 588674, 2011;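 active means mean inhibition of at least 75% with every replicate also reaching 75%; inconclusive means mean inhibition at least 75% but some replicate below; inactive means mean inhibition below 75%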;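 further: 0% = median of neutral control wells and 100% = pilot-screen positive control compound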
TWEAK-Fn14 inh = inhibitors of TWEAK-Fn14 signaling, primary screen, luciferase reporter cells, uHTS; TWEAK-stimulated Fn14 reporter cells, luciferase luminescence, 8 h; 360,000 tested, 2% active; AID 1159606, 2016; inhibition, % at 10 µM; in the data active means inhibition above about 50%
TROY NFkB inh = inhibitors of TROY-driven NF-kB signaling, primary screen, Q293 LMP1-TROYcd cells, NF-kB luciferase, uHTS. Q293 LMP1-TROYcd NF-kB luciferase reporter, 4 h. inhibition, % at 10 µM. 360,000 tested, 0.98% active;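 active means compounds whose plate-normalised and pattern-corrected inhibition of the luciferase reporter signal at the single screening dose is 50% or more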
HIF-2a inh = HIF-2a reporter inhibitors, primary screen, luminescence, 786-0 RCC cells; 360,000 tested, 0.72% active; inhibition, % at 18.8 µM; 786-0 RCC cells HIF-2a reporter, luciferase luminescence, overnight; AID 624352, 2012;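 active means inhibition of the luminescence signal of 40% or more relative to plate controls, in a single-dose primary screen at 18.75 µM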
MITF TRPM1 inh = inhibitors of MITF-dependent TRPM1 promoter reporter, primary screen, cell-based, SK-MEL-5, single point, luciferase. SK-MEL-5 TRPM1 promoter luciferase, 24 h. inhibition, % at 12.5 µM. 330,000 tested, 0.83% active. AID 488899, 2010;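 active means mean inhibition across replicates of 60% or more, whatever share of single replicates reaches that level; inconclusive means some that reach 60%, reason not given; inactive means mean inhibition across replicates below 60%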
LMP1 NFkB inh = EBV LMP1-driven NF-kappaB luciferase reporter inhibitors, primary screen, cell-based, luminescence, single point; LMP1-induced NF-kappaB luciferase reporter cells; inhibition, % at 12.5 µM; 350,000 tested, 0.69% active; AID 504558, 2011; in the data active means inhibition above about 41%; inconclusive means no clear call, values can overlap the other calls;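 further: 0% = neutral control wells and 100% = reference inhibitor control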
* marks the source's active call; other numbers are inactive results; ? = inconclusive; nt = not tested or not shown. A selection: hits, their analogues and other compounds. The true share with any hit is near 3.4%.

SMILES	Shn3 inh set2	TWEAK-Fn14 inh	TROY NFkB inh	HIF-2a inh	MITF TRPM1 inh	LMP1 NFkB inh
COCCN(CC(=O)Nc1cccc(C)c1C)C(=O)c1ccc(S(=O)(=O)N2CCOCC2)cc1	-21	7	-14	11	4	9
COc1cnc(-c2ccccn2)nc1N(C)c1ccccc1	89*	-15	-6	-173	18	12
O=[N+]([O-])c1cccc(S(=O)(=O)N2CCN(c3ccccn3)CC2)c1	10	60*	9	4	nt	-5
Cc1ccc2nc(NS(=O)(=O)c3cn(C)nc3C)sc2c1	12	19	-4	-1	19	7
CC(C)(C)n1nc2c(c1NC(=O)c1ccc(Cl)c([N+](=O)[O-])c1)CS(=O)(=O)C2	8	54*	49	7	-1	-4
CC(C)(C)c1cc(NC(=O)C2(C)CCN2C(=O)c2ccccc2CCc2ccccc2)no1 (stereo unspecified)	17	24	-17	15	nt	nt
CC1(C)Oc2ccc3ccc(=O)oc3c2C(/C=N/O)=C1Cl	-15	1	-8	-1	3	-8
O=C(CNC(=O)c1cccs1)OCc1ccc(Br)cc1	-4	0	0	1	-6	10
CS(=O)(=O)N1CCc2cc(-c3csc(NC(=O)Cc4cccs4)n3)ccc21	20	80*	19	-48	45	10
Cc1nc2c(-c3ccc(F)cc3)cnn2c(N)c1-c1ccc(F)cc1	-52	78*	74*	-89	-54	-32
CCCc1nc2oc3c(NCCN(C)C)ncnc3c2c2c1CCCC2	11	-57	4	38	76*	-33
O=C1/C(=C/c2ccccc2)SC(=S)N1C1CCS(=O)(=O)C1 (stereo unspecified)	-13	35	-20	3	11	9
Cn1c(NCCO)nc2c1c(=O)n(Cc1cccc(Cl)c1)c(=O)n2C	9	-19	-7	20	2	-4
CSc1ccc(C(=O)N2CCc3ccc(NC(=O)c4ccccn4)cc3C2)cc1	-6	-22	-4	-138	-28	-8
Nc1cc2c(cc1Cl)N(Cc1ccccc1)C(=O)CO2	11	-27	-40	3	3	7
COc1ccc(N2CCN(c3ncnc4c3[nH]c3ccccc34)CC2)cc1	81	77*	76*	-2	29	48*
COc1ccc(C)cc1Nc1nc(N)c2cc(OC)c(OC)cc2n1	0	-19	-14	8	74*	12
C=C(C)C(=O)Oc1ccc(N=Nc2ccc(C)cc2)ccc1=O	29	59*	-35	-151	nt	nt
COc1ccc(-c2nc(CN3CCN(c4ncnc5ccccc45)CC3)c(C)o2)c(OC)c1	81	59*	29	13	32	17
Cc1ccc(CCNS(=O)(=O)c2ccc3c(c2)NC(=O)C(C)C(=O)N3)cc1 (stereo unspecified)	6	-1	8	-12	nt	-6
COc1ccc(Cc2[nH]n3c(=O)c(Cl)c(C)nc3c2-c2ccccc2)cc1	-7	26	69*	4	-16	-3
COc1cc(/C=N/NS(=O)(=O)c2ccc(C)cc2)ccc1OCc1ccc(C(=O)O)cc1	25	-13	-70	32	72*	61*
COc1ccc(NC(=O)c2oc3ccccc3c2NC(=O)c2ccco2)c(OC)c1	4	46	-9	-32	-13	16
CC(NC(=O)/C=C/c1cnc2ccccc2n1)C12CC3CC(CC(C3)C1)C2 (stereo unspecified)	34	77*	75*	3	12	-7
CCn1cc(C(=O)NCc2ccc(C)cc2)c(=O)c2cc(S(=O)(=O)N(C)C)ccc21	12	11	-4	19	-7	10
SMILES	Shn3 inh set2	TWEAK-Fn14 inh	TROY NFkB inh	HIF-2a inh	MITF TRPM1 inh	LMP1 NFkB inh
COc1ccc(/C=C/c2noc(-c3ccccc3O)n2)cc1	-39	56*	38	-133	-92	3
N#Cc1nc(Nc2cccc(Cl)c2)c2ncn(C3CCCC3)c2n1	-9	87*	1	-150	-13	-63
COc1ccc(OC(C)C(=O)NC2CCCCCCC2)cc1 (stereo unspecified)	11	-2	10	0	-4	nt
CCOC(=O)N1CCN(Cc2c(F)cccc2F)CC1	10	71*	nt	12	-11	5
COc1ccc(CC(=O)Nc2c(C(=O)N3CCN(c4ccccc4OC)CC3)oc3ccccc23)cc1OC	6	8	-14	4	4	-1
Cc1ccc(-n2nc(C(=O)NN)c(C)c(C#N)c2=O)cc1Cl	62	71*	46	30	14	-2
Cc1ccc(NC(=O)COc2ccccc2[N+](=O)[O-])nc1	-18	58*	43	-131	-1	10
Cc1oc(-c2ccc(-c3ccccc3)cc2)nc1CN(CCO)C(C)C	-20	65*	-4	-41	-31	-41
CCc1ccc(S(=O)(=O)/N=C2\C=C(Nc3ccc(O)cc3)C(=O)c3ccccc32)cc1	95*	94*	74*	69*	100*	90*
CCN(CC)S(=O)(=O)c1ccc(N/N=C/c2cc(OC)c(OC)cc2OC)nc1	11	-6	-3	14	-3	-2
CCCN(CC(=O)Nc1ccccc1C)C(=O)C1CCN(S(=O)(=O)c2ccc(C)c(C)c2)CC1	8	-3	-7	8	nt	1
O=C(/C(N=Nc1cccc(C(F)(F)F)c1)=C(/O)c1cccs1)C(F)(F)F	-11	57*	9	-247	-17	-14
COc1ccccc1CNC(=O)C(=O)NCC1OCCCN1S(=O)(=O)c1ccc(F)cc1C (stereo unspecified)	9	-9	-10	5	0	-11
Cc1c(NS(=O)(=O)c2ccc(NC(=O)CCC(=O)O)cc2)c(=O)n(-c2ccccc2)n1C	3	11	8	10	10	-22
COc1ccc(-c2cc(CCCC(=O)N3CCN(c4ccc(OC)cc4)CC3)no2)cc1	17	51*	24	17	0	9
CCCC[C@@H]1Cc2[nH][nH]c(=O)c2[C@H](c2cccc3ccccc23)O1	nt	29	2	12	nt	nt
COc1ccc(C)cc1S(=O)(=O)N(CC(=O)Nc1cc([N+](=O)[O-])ccc1C)c1ccc(C)c(C)c1	23	10	1	23	-7	49*
CC(C)c1ccc(/C=C2\SC(=S)N(CCC(=O)N3CCCCC3CCO)C2=O)cc1 (stereo unspecified)	48	87*	65*	86*	76*	28
N/C(=N\OC(=O)c1ccccc1Cl)c1ccccn1	43	102*	70*	30	66*	65*
COC(=O)/C(=C\c1cc(OC)c(OC)c(OC)c1)c1nc2ccccc2[nH]1	15	14	-11	13	2	0
Cc1ccn2c(Cc3ccccc3)c(-c3ccc(F)cc3)nc2c1	-54	-9	-7	-273	nt	-10
